# Test results taken from PubChem BioAssay (EPA / NIEHS).
# Records with an inconclusive call do not appear. Active and inactive are the calls of the source. How the source made its calls: active means hit-call score of the fitted dose curve at least 0.9, where 1 is the maximum; inconclusive means response in the unintended direction; inactive means score below 0.9.
# Target: human Vitamin D Receptor (VDR), VDR (gene 7421) (UniProt P11473)
# Assay: ATG_VDR_TRANS: Attagene TRANS-FACTORIAL HepG2 Assay for human Vitamin D Receptor (VDR) (AID 2283022)
# Method in brief: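 Transactivation by an exogenous VDR-Gal4 chimera in transiently transfected HepG2 cells was measured as reporter transcript level 24 hours after chemical treatment. RT-PCR products were analysed by capillary electrophoresis and fitted in the positive direction relative to DMSO.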
# Chain of human Vitamin D Receptor (VDR), VDR (gene 7421) (P11473 whole entry, looked up): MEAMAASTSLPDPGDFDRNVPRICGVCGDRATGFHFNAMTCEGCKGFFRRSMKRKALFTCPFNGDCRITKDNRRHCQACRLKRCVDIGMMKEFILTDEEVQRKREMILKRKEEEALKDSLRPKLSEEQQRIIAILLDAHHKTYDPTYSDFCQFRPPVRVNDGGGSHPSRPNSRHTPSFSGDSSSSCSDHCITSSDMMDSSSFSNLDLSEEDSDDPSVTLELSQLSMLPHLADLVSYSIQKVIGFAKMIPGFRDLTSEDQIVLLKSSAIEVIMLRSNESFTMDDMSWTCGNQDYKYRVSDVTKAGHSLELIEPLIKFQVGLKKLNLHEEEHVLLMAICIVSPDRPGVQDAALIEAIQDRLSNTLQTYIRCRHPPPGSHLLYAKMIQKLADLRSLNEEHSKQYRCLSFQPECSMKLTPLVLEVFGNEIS
row,Compound,outcome
1,CCc1ccc(C=O)cc1,inactive
2,O=C(O)c1snc(Cl)c1Cl,inactive
3,NC(N)=NC(=O)c1nc(Cl)c(N)nc1N,inactive
4,C=C(C)C(=O)O,inactive
5,N#Cc1ccccc1,inactive
6,O=C(OCc1ccccc1)C(=O)OCc1ccccc1,inactive
7,ClCCCl,inactive
8,CC(C)c1cccc(O)c1,inactive
9,CCCCCC(CO)CCC (stereo not drawn),inactive
10,CCCCCCCCCCCCCCCC(=O)OC[C@H](O)[C@H]1OC(=O)C(O)=C1O,inactive
11,CC(C)=CCO,inactive
12,O=c1cc(-c2ccccc2)oc2cc(O)cc(O)c12,inactive
13,O=C1NC(=O)c2ccccc21,inactive
14,Clc1ccc(Cl)c(Cl)c1Cl,inactive
15,COc1cccc(OC)c1,inactive
16,O=C1C(c2[nH]c3ccc(S(=O)(=O)O)cc3c2O)=Nc2ccc(S(=O)(=O)O)cc21,inactive
17,CCCCCCCCCCCCCC(=O)O,inactive
18,C=O,inactive
19,O=C(O)c1cccc(C(F)(F)F)c1,inactive

row,Compound,outcome
1,C[Si](O[Si](C)(C)C)O[Si](C)(C)C,inactive
2,CCCCCCCCCCCCCCCC(=O)O,inactive
3,COC(=O)C1=C(C)NC(C)=C(C(=O)OCCN(C)Cc2ccccc2)C1c1cccc([N+](=O)[O-])c1 (stereo not drawn),inactive
4,CC(C)=CCC[C@H](C)CC=O,inactive
5,CC(C)(C)NC(N)=O,inactive
6,CNCCCC12CCC(c3ccccc31)c1ccccc12,inactive
7,CC(=O)Nc1ccc(C)cc1C,inactive
8,CCN(CC)CCOC(=O)c1ccc(N)cc1,inactive
9,C=CC(=O)NCOCC(C)C,inactive
10,Cc1c(N(C)C)c(=O)n(-c2ccccc2)n1C,inactive
11,O=Nc1ccc(Nc2ccccc2)cc1,inactive
12,CC(C)(C)c1cc(CCC(=O)NN)cc(C(C)(C)C)c1O,inactive
13,CCC(=O)/C=C/C1C(C)=CCCC1(C)C (stereo not drawn),inactive
14,Cc1ccc2sc3cccc(C)c3c2c1,inactive
15,CC(C)(C)C(=O)c1ccccc1,inactive
16,O=Cc1ccc(Cl)c([N+](=O)[O-])c1,inactive
17,COC(C)CCO (stereo not drawn),inactive
18,C=C(C)C(=O)Nc1ccc(Cl)c(Cl)c1,inactive
19,NCCCN1CCOCC1,inactive
